{"source": "the supplement of paper PMC6411743", "note": "± gives the standard deviation of the averaged measurements. Of roughly 6,500 targets only a part is listed; those with the largest changes were picked by preference.", "data": [{"compound": "Nc1ncnc2c1ncn2[C@@H]1O[C@H](COP(=O)(O)OP(=O)(O)OP(=O)(O)O)[C@@H](O)[C@H]1O [adenosine triphosphate]", "experiment": "NP40-soluble protein abundance relative to vehicle (solubility fold change) (ratio); higher = more soluble protein in presence of ATP", "conditions": "concentration: 8mM", "outline": "(§1)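 In three independent experiments, Jurkat crude lysate made by Dounce homogenisation was treated for 10 min at room temperature and then 3 min at 37 °C with eight concentrations ranging from 0.1 to 10 mM. It was then solubilised with 0.8% NP40 plus benzonase for 60 min at 4 °C and ultracentrifuged. The supernatant was TMT-labelled for LC-MS/MS, and each value is the fold change against the detergent-processed vehicle for the same replicate, using vsn-normalised intensities.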", "values": [{"target": "E7EUT5|P04406 (UniProt P04406)", "NP40-soluble protein abundance": "0.954 ± 0.024"}, {"target": "A0A087WYN9|Q7Z478 (UniProt Q7Z478)", "sequence (Q7Z478 whole entry, one chain of several)": "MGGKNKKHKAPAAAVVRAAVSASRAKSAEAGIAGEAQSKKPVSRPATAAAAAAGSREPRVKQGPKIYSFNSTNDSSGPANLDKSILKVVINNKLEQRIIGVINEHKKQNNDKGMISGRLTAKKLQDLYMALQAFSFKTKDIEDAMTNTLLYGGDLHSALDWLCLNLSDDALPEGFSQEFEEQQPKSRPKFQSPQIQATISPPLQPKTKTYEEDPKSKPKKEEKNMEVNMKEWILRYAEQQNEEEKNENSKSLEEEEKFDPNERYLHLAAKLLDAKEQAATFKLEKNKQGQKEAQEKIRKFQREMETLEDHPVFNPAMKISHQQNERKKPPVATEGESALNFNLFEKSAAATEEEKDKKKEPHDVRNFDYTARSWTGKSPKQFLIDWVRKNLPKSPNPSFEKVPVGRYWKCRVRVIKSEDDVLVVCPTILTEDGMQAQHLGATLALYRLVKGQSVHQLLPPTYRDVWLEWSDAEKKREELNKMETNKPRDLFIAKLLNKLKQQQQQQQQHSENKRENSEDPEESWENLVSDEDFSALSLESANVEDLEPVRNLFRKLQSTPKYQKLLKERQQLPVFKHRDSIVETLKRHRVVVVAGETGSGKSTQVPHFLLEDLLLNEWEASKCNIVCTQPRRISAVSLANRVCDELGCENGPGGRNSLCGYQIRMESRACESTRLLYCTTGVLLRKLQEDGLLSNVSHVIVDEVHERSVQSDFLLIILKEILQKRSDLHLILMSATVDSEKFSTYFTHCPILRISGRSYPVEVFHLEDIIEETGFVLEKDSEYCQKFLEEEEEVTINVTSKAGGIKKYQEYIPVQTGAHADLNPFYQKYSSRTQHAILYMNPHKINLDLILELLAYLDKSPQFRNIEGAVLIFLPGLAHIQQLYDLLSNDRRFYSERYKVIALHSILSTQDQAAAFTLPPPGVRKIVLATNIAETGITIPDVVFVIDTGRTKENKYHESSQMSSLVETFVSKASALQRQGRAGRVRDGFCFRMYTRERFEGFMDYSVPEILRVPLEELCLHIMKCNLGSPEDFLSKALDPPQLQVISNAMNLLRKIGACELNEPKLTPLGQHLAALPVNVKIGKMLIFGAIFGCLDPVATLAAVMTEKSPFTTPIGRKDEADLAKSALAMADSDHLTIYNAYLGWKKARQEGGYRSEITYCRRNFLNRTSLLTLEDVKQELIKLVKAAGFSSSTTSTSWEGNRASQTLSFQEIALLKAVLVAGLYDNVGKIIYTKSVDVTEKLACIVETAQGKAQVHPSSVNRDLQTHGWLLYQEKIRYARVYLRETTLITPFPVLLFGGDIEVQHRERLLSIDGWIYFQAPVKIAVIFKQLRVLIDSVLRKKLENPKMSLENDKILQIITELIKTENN", "NP40-soluble protein abundance": "2.68 ± 0.07"}, {"target": "F8W060|Q9BZF1 (UniProt Q9BZF1)", "NP40-soluble protein abundance": "0.964 ± 0.013"}, {"target": "B4DT96|C9JYA1|O15504|O15504-2 (UniProt O15504)", "sequence (O15504 whole entry, one chain of several)": "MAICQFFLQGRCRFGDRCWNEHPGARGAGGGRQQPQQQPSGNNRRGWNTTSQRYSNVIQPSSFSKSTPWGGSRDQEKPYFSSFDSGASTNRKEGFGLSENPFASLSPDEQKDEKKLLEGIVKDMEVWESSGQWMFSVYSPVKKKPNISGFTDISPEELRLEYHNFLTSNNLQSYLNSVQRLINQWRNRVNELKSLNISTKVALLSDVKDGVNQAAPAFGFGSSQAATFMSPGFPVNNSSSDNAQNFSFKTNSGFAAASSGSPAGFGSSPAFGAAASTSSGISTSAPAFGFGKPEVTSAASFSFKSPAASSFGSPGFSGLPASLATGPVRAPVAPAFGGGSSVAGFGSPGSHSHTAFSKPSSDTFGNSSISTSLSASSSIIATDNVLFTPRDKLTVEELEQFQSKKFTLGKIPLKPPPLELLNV", "NP40-soluble protein abundance": "1.42 ± 0.26"}, {"target": "B7ZC38|Q9NR46 (UniProt Q9NR46)", "NP40-soluble protein abundance": "0.988 ± 0.056"}, {"target": "C9J0K6|P30626|P30626-2|P30626-3 (UniProt P30626)", "sequence (P30626 whole entry, one chain of several)": "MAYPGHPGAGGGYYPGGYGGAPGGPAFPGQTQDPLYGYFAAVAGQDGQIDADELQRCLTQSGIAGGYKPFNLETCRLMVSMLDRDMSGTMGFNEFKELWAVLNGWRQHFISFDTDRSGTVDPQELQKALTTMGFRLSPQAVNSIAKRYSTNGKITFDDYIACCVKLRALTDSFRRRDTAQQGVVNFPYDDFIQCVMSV", "NP40-soluble protein abundance": "0.896 ± 0.011"}, {"target": "A0A0X1KG71 (UniProt Q8WX92)", "NP40-soluble protein abundance": "0.959 ± 0.022"}, {"target": "A0A0C4DGQ5|P04632 (UniProt P04632)", "sequence (P04632 whole entry, one chain of several)": "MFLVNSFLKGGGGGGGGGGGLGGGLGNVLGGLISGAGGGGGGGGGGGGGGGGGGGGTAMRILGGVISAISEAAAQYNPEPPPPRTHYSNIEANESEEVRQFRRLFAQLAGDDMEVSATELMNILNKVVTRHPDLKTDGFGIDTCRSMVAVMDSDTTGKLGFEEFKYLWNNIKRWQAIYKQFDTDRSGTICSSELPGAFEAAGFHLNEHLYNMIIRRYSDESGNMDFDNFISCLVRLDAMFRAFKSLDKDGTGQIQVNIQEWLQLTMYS", "NP40-soluble protein abundance": "0.885 ± 0.0089"}, {"target": "UniProt O00560|O00560-2", "NP40-soluble protein abundance": "0.9459 ± 0.0062"}, {"target": "HMGN4 (UniProt O00479)", "NP40-soluble protein abundance": "1.63 ± 0.72"}, {"target": "A0A0A0MT22|M9MML4|P08575|P08575-2|X6R433 (UniProt P08575)", "sequence (P08575 whole entry, one chain of several)": "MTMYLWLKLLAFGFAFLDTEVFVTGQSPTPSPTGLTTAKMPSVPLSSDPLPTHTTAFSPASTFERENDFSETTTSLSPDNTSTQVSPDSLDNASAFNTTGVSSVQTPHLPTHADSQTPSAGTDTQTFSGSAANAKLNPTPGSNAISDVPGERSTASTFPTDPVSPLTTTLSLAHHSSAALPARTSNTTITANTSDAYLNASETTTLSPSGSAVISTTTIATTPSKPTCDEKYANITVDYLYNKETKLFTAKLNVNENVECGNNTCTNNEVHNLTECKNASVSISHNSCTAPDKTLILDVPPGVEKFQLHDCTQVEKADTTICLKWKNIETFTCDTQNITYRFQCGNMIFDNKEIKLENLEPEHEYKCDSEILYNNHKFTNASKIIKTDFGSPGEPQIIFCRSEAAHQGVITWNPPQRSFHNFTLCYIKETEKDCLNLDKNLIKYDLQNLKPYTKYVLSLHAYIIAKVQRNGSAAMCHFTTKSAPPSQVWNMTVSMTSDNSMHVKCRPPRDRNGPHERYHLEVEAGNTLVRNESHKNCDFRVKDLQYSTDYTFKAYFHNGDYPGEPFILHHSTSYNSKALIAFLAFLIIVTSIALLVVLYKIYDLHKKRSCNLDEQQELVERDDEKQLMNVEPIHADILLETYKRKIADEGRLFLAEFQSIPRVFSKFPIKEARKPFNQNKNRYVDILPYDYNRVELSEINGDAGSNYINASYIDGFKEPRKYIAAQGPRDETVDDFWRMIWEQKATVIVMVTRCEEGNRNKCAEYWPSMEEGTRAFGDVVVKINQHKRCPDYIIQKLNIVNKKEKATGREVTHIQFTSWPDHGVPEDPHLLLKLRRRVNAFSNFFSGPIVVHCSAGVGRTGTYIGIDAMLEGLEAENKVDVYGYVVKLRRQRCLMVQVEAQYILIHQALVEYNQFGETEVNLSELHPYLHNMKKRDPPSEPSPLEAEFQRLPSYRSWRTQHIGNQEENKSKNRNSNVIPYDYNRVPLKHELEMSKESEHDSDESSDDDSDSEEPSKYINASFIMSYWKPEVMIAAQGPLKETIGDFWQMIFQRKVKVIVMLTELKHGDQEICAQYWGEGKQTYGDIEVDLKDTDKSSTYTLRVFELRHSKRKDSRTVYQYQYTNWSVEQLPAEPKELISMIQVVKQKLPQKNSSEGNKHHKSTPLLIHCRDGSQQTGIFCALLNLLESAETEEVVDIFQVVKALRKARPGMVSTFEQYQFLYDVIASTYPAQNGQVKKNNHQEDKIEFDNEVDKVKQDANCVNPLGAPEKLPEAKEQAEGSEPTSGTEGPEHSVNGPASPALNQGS", "NP40-soluble protein abundance": "0.918 ± 0.018"}, {"target": "F8W057|Q9GZN1|Q9GZN1-2 (UniProt Q9GZN1)", "NP40-soluble protein abundance": "1.2 ± 0.028"}, {"target": "A0A0B4J1Z1|C9JAB2|Q16629|Q16629-2|Q16629-3|Q16629-4 (UniProt Q16629)", "sequence (Q16629 whole entry, one chain of several)": "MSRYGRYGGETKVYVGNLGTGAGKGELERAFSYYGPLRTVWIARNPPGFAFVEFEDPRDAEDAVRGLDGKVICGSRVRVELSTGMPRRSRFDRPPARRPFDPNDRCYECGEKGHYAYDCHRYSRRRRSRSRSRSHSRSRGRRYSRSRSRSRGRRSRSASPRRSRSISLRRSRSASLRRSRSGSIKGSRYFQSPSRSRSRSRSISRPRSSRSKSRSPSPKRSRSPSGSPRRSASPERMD", "NP40-soluble protein abundance": "1.98 ± 0.38"}, {"target": "B4DZG1|Q9Y483-3|Q9Y483 (UniProt Q9Y483)", "NP40-soluble protein abundance": "1.5 ± 0.032"}, {"target": "E7EQI7|Q12768 (UniProt Q12768)", "NP40-soluble protein abundance": "1.07 ± 0.068"}, {"target": "A8MXP9|P43243|P43243-2 (UniProt P43243)", "sequence (P43243 whole entry, one chain of several)": "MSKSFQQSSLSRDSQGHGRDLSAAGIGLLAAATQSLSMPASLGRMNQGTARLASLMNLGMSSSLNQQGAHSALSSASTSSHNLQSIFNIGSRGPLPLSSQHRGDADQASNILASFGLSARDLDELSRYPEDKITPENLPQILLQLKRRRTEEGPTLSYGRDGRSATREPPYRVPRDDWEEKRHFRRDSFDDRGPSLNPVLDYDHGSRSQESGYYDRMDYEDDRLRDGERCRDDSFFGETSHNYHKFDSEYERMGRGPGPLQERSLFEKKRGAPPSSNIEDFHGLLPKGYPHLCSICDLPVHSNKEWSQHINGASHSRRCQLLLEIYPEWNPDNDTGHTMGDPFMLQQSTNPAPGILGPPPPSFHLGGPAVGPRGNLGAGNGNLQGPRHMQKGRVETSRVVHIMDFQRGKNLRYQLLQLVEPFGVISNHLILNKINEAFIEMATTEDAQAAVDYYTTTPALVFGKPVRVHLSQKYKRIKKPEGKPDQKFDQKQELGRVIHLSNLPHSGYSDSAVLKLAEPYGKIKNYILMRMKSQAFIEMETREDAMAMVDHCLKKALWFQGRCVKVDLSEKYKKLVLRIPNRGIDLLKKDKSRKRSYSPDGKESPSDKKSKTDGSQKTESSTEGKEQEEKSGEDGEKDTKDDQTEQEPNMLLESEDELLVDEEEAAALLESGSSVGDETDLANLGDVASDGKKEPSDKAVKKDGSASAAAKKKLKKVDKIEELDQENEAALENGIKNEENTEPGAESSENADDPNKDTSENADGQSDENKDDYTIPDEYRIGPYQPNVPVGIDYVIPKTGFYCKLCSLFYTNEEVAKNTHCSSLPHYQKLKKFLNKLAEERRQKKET", "NP40-soluble protein abundance": "1 ± 0.029"}, {"target": "J9JID7|Q03252 (UniProt Q03252)", "NP40-soluble protein abundance": "1.03 ± 0.047"}, {"target": "E7EX59|E9PDR0|P05166|P05166-2|E7EUY3 (UniProt P05166)", "NP40-soluble protein abundance": "0.998 ± 0.033"}, {"target": "G8JLQ3|P78537|P78537-2 (UniProt P78537)", "sequence (P78537 whole entry, one chain of several)": "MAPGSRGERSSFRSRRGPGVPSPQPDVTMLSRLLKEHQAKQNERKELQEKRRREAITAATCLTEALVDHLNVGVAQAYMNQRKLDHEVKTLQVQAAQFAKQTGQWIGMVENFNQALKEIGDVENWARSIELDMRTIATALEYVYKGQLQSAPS", "NP40-soluble protein abundance": "0.816 ± 0.032"}, {"target": "A0A0B4J2C3|P13693|Q5W0H4 (UniProt P13693)", "sequence (P13693 whole entry, one chain of several)": "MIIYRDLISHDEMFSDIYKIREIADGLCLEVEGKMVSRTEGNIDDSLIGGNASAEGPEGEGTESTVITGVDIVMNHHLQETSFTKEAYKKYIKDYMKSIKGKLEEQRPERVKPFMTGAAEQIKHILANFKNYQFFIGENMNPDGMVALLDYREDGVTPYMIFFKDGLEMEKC", "NP40-soluble protein abundance": "0.919 ± 0.035"}, {"target": "C9JKQ2|O43676 (UniProt O43676)", "NP40-soluble protein abundance": "0.862 ± 0.04"}, {"target": "DNAJC13 (UniProt O75165)", "NP40-soluble protein abundance": "1.68 ± 0.12"}, {"target": "E9PJI1|Q92993-3|Q92993-4|Q92993|Q92993-2 (UniProt Q92993)", "NP40-soluble protein abundance": "1.06 ± 0.21"}, {"target": "A0A0G2JPT5|O75943|O75943-2 (UniProt O75943)", "NP40-soluble protein abundance": "1.69 ± 0.28"}, {"target": "UniProt A7KAX9|A7KAX9-2", "NP40-soluble protein abundance": "0.904 ± 0.04"}, {"target": "A0A0A0MTC1|A0A0A0MTR7 (UniProt Q63HN8)", "NP40-soluble protein abundance": "1.2 ± 0.049"}, {"target": "A0A0D9SEU5|Q6VN20|Q6VN20-3|R4GMX8 (UniProt Q6VN20)", "NP40-soluble protein abundance": "0.935 ± 0.028"}, {"target": "A0A0A0MRR7|P09234 (UniProt P09234)", "NP40-soluble protein abundance": "1.83 ± 0.041"}, {"target": "B7ZBK4|Q92664 (UniProt Q92664)", "NP40-soluble protein abundance": "0.989 ± 0.026"}, {"target": "E9PEB9|Q03001|Q03001-3 (UniProt Q03001)", "NP40-soluble protein abundance": "0.899 ± 0.09"}, {"target": "E9PRY8|P29692|P29692-2|P29692-3|P29692-4 (UniProt P29692)", "NP40-soluble protein abundance": "0.88 ± 0.042"}, {"target": "CPNE3 (UniProt O75131)", "NP40-soluble protein abundance": "0.951 ± 0.024"}, {"target": "XYLB (UniProt O75191)", "NP40-soluble protein abundance": "0.99 ± 0.075"}, {"target": "UniProt O14662-2|O14662-4|O14662-5", "NP40-soluble protein abundance": "0.983 ± 0.034"}, {"target": "J3KPP4|O95232 (UniProt O95232)", "NP40-soluble protein abundance": "2.27 ± 0.13"}, {"target": "UniProt O15169|O15169-2", "NP40-soluble protein abundance": "1 ± 0.047"}]}, {"compound": "Nc1ncnc2c1ncn2[C@@H]1O[C@H](COP(=O)(O)OP(=O)(O)OP(=O)(O)O)[C@@H](O)[C@H]1O [adenosine triphosphate]", "experiment": "NP40-soluble protein abundance relative to vehicle (solubility fold change) (ratio); higher = more soluble protein in presence of ATP", "conditions": "concentration: 10mM", "outline": "as §1", "values": [{"target": "E7EUT5|P04406 (UniProt P04406)", "NP40-soluble protein abundance": "0.944 ± 0.059"}, {"target": "A0A087WYN9|Q7Z478 (UniProt Q7Z478)", "NP40-soluble protein abundance": "2.74 ± 0.062"}, {"target": "F8W060|Q9BZF1 (UniProt Q9BZF1)", "NP40-soluble protein abundance": "0.959 ± 0.045"}, {"target": "B4DT96|C9JYA1|O15504|O15504-2 (UniProt O15504)", "NP40-soluble protein abundance": "1.77 ± 0.49"}, {"target": "B7ZC38|Q9NR46 (UniProt Q9NR46)", "NP40-soluble protein abundance": "0.936 ± 0.039"}, {"target": "C9J0K6|P30626|P30626-2|P30626-3 (UniProt P30626)", "NP40-soluble protein abundance": "0.811 ± 0.12"}, {"target": "A0A0X1KG71 (UniProt Q8WX92)", "NP40-soluble protein abundance": "0.956 ± 0.023"}, {"target": "A0A0C4DGQ5|P04632 (UniProt P04632)", "NP40-soluble protein abundance": "0.875 ± 0.06"}, {"target": "UniProt O00560|O00560-2", "NP40-soluble protein abundance": "0.957 ± 0.031"}, {"target": "HMGN4 (UniProt O00479)", "NP40-soluble protein abundance": "2.97 ± 2.3"}, {"target": "A0A0A0MT22|M9MML4|P08575|P08575-2|X6R433 (UniProt P08575)", "NP40-soluble protein abundance": "0.943 ± 0.036"}, {"target": "F8W057|Q9GZN1|Q9GZN1-2 (UniProt Q9GZN1)", "NP40-soluble protein abundance": "1.17 ± 0.089"}, {"target": "A0A0B4J1Z1|C9JAB2|Q16629|Q16629-2|Q16629-3|Q16629-4 (UniProt Q16629)", "NP40-soluble protein abundance": "2.09 ± 0.36"}, {"target": "B4DZG1|Q9Y483-3|Q9Y483 (UniProt Q9Y483)", "NP40-soluble protein abundance": "1.56 ± 0.049"}, {"target": "E7EQI7|Q12768 (UniProt Q12768)", "NP40-soluble protein abundance": "1.02 ± 0.05"}, {"target": "A8MXP9|P43243|P43243-2 (UniProt P43243)", "NP40-soluble protein abundance": "1.03 ± 0.015"}, {"target": "J9JID7|Q03252 (UniProt Q03252)", "NP40-soluble protein abundance": "1.09 ± 0.059"}, {"target": "E7EX59|E9PDR0|P05166|P05166-2|E7EUY3 (UniProt P05166)", "NP40-soluble protein abundance": "0.979 ± 0.03"}, {"target": "G8JLQ3|P78537|P78537-2 (UniProt P78537)", "NP40-soluble protein abundance": "0.702 ± 0.15"}, {"target": "A0A0B4J2C3|P13693|Q5W0H4 (UniProt P13693)", "NP40-soluble protein abundance": "0.909 ± 0.048"}, {"target": "C9JKQ2|O43676 (UniProt O43676)", "NP40-soluble protein abundance": "0.868 ± 0.042"}, {"target": "DNAJC13 (UniProt O75165)", "NP40-soluble protein abundance": "1.73 ± 0.22"}, {"target": "E9PJI1|Q92993-3|Q92993-4|Q92993|Q92993-2 (UniProt Q92993)", "NP40-soluble protein abundance": "1.13 ± 0.1"}, {"target": "A0A0G2JPT5|O75943|O75943-2 (UniProt O75943)", "NP40-soluble protein abundance": "1.65 ± 0.33"}, {"target": "UniProt A7KAX9|A7KAX9-2", "NP40-soluble protein abundance": "0.941 ± 0.018"}, {"target": "A0A0A0MTC1|A0A0A0MTR7 (UniProt Q63HN8)", "NP40-soluble protein abundance": "1.11 ± 0.031"}, {"target": "A0A0D9SEU5|Q6VN20|Q6VN20-3|R4GMX8 (UniProt Q6VN20)", "NP40-soluble protein abundance": "0.951 ± 0.036"}, {"target": "A0A0A0MRR7|P09234 (UniProt P09234)", "NP40-soluble protein abundance": "1.84 ± 0.1"}, {"target": "B7ZBK4|Q92664 (UniProt Q92664)", "NP40-soluble protein abundance": "0.976 ± 0.053"}, {"target": "E9PEB9|Q03001|Q03001-3 (UniProt Q03001)", "NP40-soluble protein abundance": "0.968 ± 0.056"}, {"target": "E9PRY8|P29692|P29692-2|P29692-3|P29692-4 (UniProt P29692)", "NP40-soluble protein abundance": "0.865 ± 0.015"}, {"target": "CPNE3 (UniProt O75131)", "NP40-soluble protein abundance": "0.96 ± 0.024"}, {"target": "XYLB (UniProt O75191)", "NP40-soluble protein abundance": "0.967 ± 0.053"}, {"target": "UniProt O14662-2|O14662-4|O14662-5", "NP40-soluble protein abundance": "0.921 ± 0.068"}, {"target": "J3KPP4|O95232 (UniProt O95232)", "NP40-soluble protein abundance": "2.32 ± 0.18"}, {"target": "UniProt O15169|O15169-2", "NP40-soluble protein abundance": "1.15 ± 0.21"}]}]}
